Source: PubChem BioAssay (NCI)
Several values for one entry are separate records, joined by “and”; a condition that tells them apart may be missing. Equal entries are not always repeated. This is part of a sample that, as a whole, favours compounds with a hit. Of some 83,000 tested, about 20% had one in any assay.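 Treatment: one concentration, 48 hours, 96-well format. Scoring: percent growth, with anything below 10 considered active.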 Activity calls are given as the source filed them.

The molecules below were run on UACC-62 melanoma (assay: NCI-60 one-dose screen, 48 h (100 = growth as untreated, 0 = no growth, -100 = all killed)). Conditions: 10 µM.
Experimental: Growth inhibition of the UACC-62 human tumor cell line is measured as a screen for anti-cancer activity. Cells are grown in 96 well plates and exposed to the test compound for 48 hours. Compounds are tested at a single concentration, which is 10^-5 M for most compounds. The reported endpoint is percent growth (GI% or GIPRCNT), where numbers from 0 - 100% represent growth inhibition, and numbers from -100% - 0 represent cell death. For example, a value of 40 represents 60% growth inhibition. A value of 0 means no net growth occurred over the course of the experiment. A value of -40 indicates 40% of cells at the beginning of the experiment died by the end of the experiment. A value of -100 means all cells are dead at the end of the experiment.
NCI-60 Human Tumor Cell Lines Screen was performed using the standard one-dose NCI protocol, which is described in more detail at https://dtp.cancer.gov/discovery_development/nci-60/default.htm.
Compounds with GIPRCNT values below 10 were considered active. Activity score was based on GIPRCNT using the following formula: […]
Score is 0 for GIPRCNT values of 100 or above, 50 for GIPRCNT values of 0, and 100 for GIPRCNT values of -100.

| SMILES | growth |
| --- | --- |
| CCc1ccccc1-n1c(N)c(C#N)c(-c2ccc(OC)c(OC)c2)c(C#N)c1=O | 105% (inactive) |

Same assay, conditions: 10 µM unless noted

| SMILES | growth |
| --- | --- |
| Cc1cc(N(CCC#N)CCC#N)ccc1/C=N/NC(=O)c1cc(Cl)ccc1O | 46.2% [100 µM] (inactive) and 8.92% [100 µM] (active) |
| Cn1cnc([N+](=O)[O-])c1Sc1ncnc2nc[nH]c12 | 20.2% (inactive) and 35.8% (inactive) |
| CCOc1cc2c(cc1O)C=C[C@@H]1[C@@H]2CC[C@]2(C)[C@@H](O)CC[C@@H]12 | -65.7% [100 µM] (active) and -100% [100 µM] (active) |
| NC(N)=Nc1ccc(CC(N)C(=O)O)cc1 (stereo not given) | 89% [12.5 µM] (inactive) and 94.1% [12.5 µM] (inactive) |
| Clc1ccc(C2NN=C3c4ccccc4OCC32)cc1 (stereo not given) | 4.4% [100 µM] (active) and -69.2% [100 µM] (active) |
| NNc1[nH]c(=S)[nH]c1C(N)=O | 98.3% [100 µM] (inactive) and 90.9% [100 µM] (inactive) |
| CC(C)(C)c1cc(C2COC(=O)COCCOCC(=O)OCCOCCO2)cc(C(C)(C)C)c1O (stereo not given) | 24.1% [100 µM] (inactive) and -65.6% [100 µM] (active) |
| CN1C(=O)C(N=Nc2ccc([N+](=O)[O-])cc2)SC1=S (stereo not given) | 29.8% (inactive) and 38.4% (inactive) |
| CCN(CC)CCOc1ccc2c(c1)C(=O)c1cc(OCCN(CC)CC)ccc1-2 | 105% (inactive) and 103% (inactive) |
| CO/C(N)=C(\C#N)N=Cc1ccc2ccccc2c1 | -20.4% [100 µM] (active) and 1.77% [100 µM] (active) |
| CC(=N/N=C/c1ccccn1)/C(C)=N/N=C(C)/C(C)=N/N=C(C)/C(C)=N/N=C(C)/C(C)=N\N=C\c1ccccn1 | 92.9% [100 µM] (inactive) and 85% [100 µM] (inactive) |
| Cc1ccc(F)cc1NC(=O)O/N=C(\Cl)C(C)C | 82.6% [100 µM] (inactive) and 60.7% [100 µM] (inactive) |
| CCN(CC)CCCC(CNc1ccnc2cc(Cl)ccc12)c1ccc(Cl)cc1 (stereo not given) | -77.6% (active) and 97.7% (inactive) |
| C=C1C(=O)O[C@H]2C[C@@]3(C)[C@H](O)CCC(=C)[C@@H]3[C@@H](OC(C)=O)[C@H]12 | -98.5% [100 µM] (active) and -92.2% [100 µM] (active) |
| O=C(/C=C\c1ccnc2ccccc12)c1ccc([N+](=O)[O-])cc1 | 82.6% (inactive) and 70.7% (inactive) |
| COc1ccc(-c2nc3ccccc3c(=S)n2OC(C)=O)cc1 | -63.4% [25 µM] (active) and -95.7% [25 µM] (active) |
| O=C(CN1CCOCC1)N1CCOCC1 | 93.9% (inactive) and 96.6% (inactive) |
| CC1(c2ccc3ccccc3c2)CCC(=O)O1 (stereo not given) | 95.7% (inactive) |
| CC(C)C1OC(N)=C(C#N)C1(C#N)C#N (stereo not given) | 55.5% [100 µM] (inactive) and 25.9% [100 µM] (inactive) |

| SMILES | growth |
| --- | --- |
| Nc1n[nH]c(=S)n1-c1ccc(Cl)cc1 | 96.2% (inactive) |
| CNC(=S)c1nnsc1N | 70.7% [100 µM] (inactive) and -2.69% [100 µM] (active) |
| Cn1c(=O)n(-c2ccc(C(C)(C)C#N)cc2)c2c3cc(-c4cnc5ccccc5c4)ccc3ncc21 | -18.9% (active) and -20.3% (active) |
| Nc1nc(SC/C=C/CCl)c2[nH]cnc2n1 | 104% (inactive) and 105% (inactive) |
| COC(=O)c1nc(N)nc(C(=O)OC)c1C(=O)c1ccc(OC)cc1 | 102% (inactive) and 35% (inactive) |
| Nc1ncnc2c1ncn2C1CC(O)C(CO)O1 (stereo not given) | 104% (inactive) and 105% (inactive) |
| C[C@]12CC[C@@H]3c4ccc(OS(N)(=O)=O)cc4CC[C@H]3[C@@H]1CCC2=O | 9.29% [100 µM] (active) and 48.3% [100 µM] (inactive) |
| CC12CCC(CC1)C(C)(C)O2 | 103% (inactive) |
| N#Cc1nc(-c2cccc(-c3nc(C#N)c(N)o3)n2)oc1N | 89.4% [100 µM] (inactive) and 63.8% [100 µM] (inactive) |
| COc1ccc(N=C(C)C(C)=Nc2ccc(OC)cc2)cc1 | 9.18% [100 µM] (active) and 4.99% [100 µM] (active) |
| CC[N+](CC)(CC(=O)Nc1c(C)cccc1C)Cc1ccccc1 | 81.6% (inactive) and 93.2% (inactive) |
| COc1ccc2cc1Oc1ccc(cc1)CC1c3cc(OC)c(cc3CCN1C)Oc1c(OC)c(OC)cc3c1C(C2)N(C)CC3 (stereo not given) | -46.8% [75 µM] (active) and -87.8% [75 µM] (active) |
| CC(=O)c1ccc2c(c1)N(CCCN1CCN(CCO)CC1)c1ccccc1S2 | 95.8% (inactive) and -58.7% (active) |
| COc1ccc(-c2cn[nH]c2-c2cc(OC)c(OC)c(OC)c2)cc1N | 46.1% (inactive) and 32.6% (inactive) |
| Cn1cc(-c2cc3c(Nc4ccc(CC(=O)Nc5cc(C(C)(C)C)on5)cc4)ncnc3[nH]2)cn1 | -77.9% (active) and -80% (active) |
| CC(=O)c1ccc(NC(=O)/C(CC(=O)/C=C/c2ccccc2)=N/NC(N)=S)cc1 | 91.1% [100 µM] (inactive) and 43.7% [100 µM] (inactive) |
| CC(=O)Nc1cccc2c1CCCC2 | 107% (inactive) and 102% (inactive) |
| COC(=O)C(=O)C(C(=O)C(=O)Nc1ccc(Cl)c(Cl)c1)c1nc2ccc(C(=O)c3ccccc3)cc2[nH]c1=O (stereo not given) | 43.9% [100 µM] (inactive) and 6.66% [100 µM] (active) |
| O=c1c2ccccc2nc(-c2ccccc2)n1/N=C/c1ccccc1[N+](=O)[O-] | 54.7% [100 µM] (inactive) and 24.5% [100 µM] (inactive) |

Same assay, conditions: 100 µM

| SMILES | growth |
| --- | --- |
| CCc1ccccc1-n1c(N)c(C#N)c(-c2ccc(OC)c(OC)c2)c(C#N)c1=O | 35% (inactive) |
